Hits are enriched below; roughly 3.2% of the tested compounds scored in any of these assays.
PNC inhibitor: High Content Assay for Compounds that inhibit the Assembly of the Perinucleolar Compartment; PC3M PTB-GFP, PNC prevalence imaging, 16 h; hits give low values; activity change (PNC), negative = inhibition, % at 10 µM; 140,000 compounds, 3.1% hits; AID 2417, 2010;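 active = readout at or below -70, meaning at least 70% loss of cells showing the perinucleolar compartment, a nuclear body marking cancer cells; inconclusive = readout between -30 and a set limit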
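Compounds are pinned in duplicate onto adhered PC3M cells stably expressing GFP-tagged PTB and incubated 16 h at 37 C. Cells are then fixed, nuclei stained with Hoechst, and PNC-positive cells counted.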
15-hLO-2 inh: qHTS Assay for Inhibitors of 15-hLO-2 (15-human lipoxygenase 2). purified 15hLO-2, xylenol orange hydroperoxide absorbance. Polyunsaturated fatty acid lipoxygenase ALOX15B (Homo sapiens), O15296. 110,000 compounds, 0.56% hits. Potency, µM (titrated, usually from 57.1 µM), usual class: inhibitors; note: nearly all actives have a fitted effect of over 60% in size
Target sequence (O15296 whole entry, looked up): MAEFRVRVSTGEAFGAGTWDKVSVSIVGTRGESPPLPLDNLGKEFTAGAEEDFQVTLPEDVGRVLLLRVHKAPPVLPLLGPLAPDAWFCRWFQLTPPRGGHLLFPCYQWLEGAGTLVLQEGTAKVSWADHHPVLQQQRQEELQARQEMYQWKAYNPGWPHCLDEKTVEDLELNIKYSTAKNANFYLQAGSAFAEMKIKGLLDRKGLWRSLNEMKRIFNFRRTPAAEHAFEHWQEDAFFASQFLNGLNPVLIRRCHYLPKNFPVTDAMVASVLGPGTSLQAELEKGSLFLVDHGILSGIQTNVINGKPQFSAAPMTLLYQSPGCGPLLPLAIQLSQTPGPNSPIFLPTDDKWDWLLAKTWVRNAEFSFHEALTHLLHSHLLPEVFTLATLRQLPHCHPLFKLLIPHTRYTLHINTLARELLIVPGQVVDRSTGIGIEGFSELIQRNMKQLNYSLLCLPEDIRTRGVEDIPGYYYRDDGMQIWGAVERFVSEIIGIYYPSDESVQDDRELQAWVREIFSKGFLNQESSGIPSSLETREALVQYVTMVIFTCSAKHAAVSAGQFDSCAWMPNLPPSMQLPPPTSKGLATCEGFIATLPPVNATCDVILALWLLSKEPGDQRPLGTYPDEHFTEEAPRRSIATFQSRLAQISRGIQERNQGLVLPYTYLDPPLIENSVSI
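Enzyme 50 nM, AA 45 uM, 25 mM Hepes pH 7.5 + 0.01% Triton X-100; cpd preinc 15 min RT, rxn 90 min RT; stop/detect with 200 uM XO + 300 uM Fe(II) in 50 mM H2SO4, 30 min; A573/A405.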
12-hLO inh: qHTS Assay for Inhibitors of 12-hLO (12-human lipoxygenase). AID 1452, 2008. 150,000 compounds, 0.12% hits. Potency, µM (doses to about 57.1 µM), most hits filed as inhibitors. Polyunsaturated fatty acid lipoxygenase ALOX12 (Homo sapiens), P18054. purified 12-hLO, xylenol orange hydroperoxide absorbance; note: nearly all actives have a fitted effect of over 55% in size
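Lipoxygenase turnover measured by absorbance at 573 and 405 nm after Fe-XO development. Human 12hLO 150 nM, arachidonate 40 uM, pH 7.0 Hepes buffer with detergent; 15 min compound preincubation, 30 min reaction.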
Hits are given with their value; [ ] = dose if it differs, or a comment. Unless noted, calls come from the whole dose curve; as a rule, active = well fitted curve in the direction sought with a large enough effect; inconclusive = small, poorly fitted or top-dose-only effect, or another doubt; inactive = no such curve, though single readings can be large; an effect the other way counts as inactive or inconclusive.

CCCCC(C)(C)[C@H](O)/C=C/[C@H]1[C@H](O)CC(=O)[C@@H]1C/C=C\CCCC(=O)O was read as 12-hLO inh inactive.
For Cc1ccc(-c2cc(C(=O)N/N=C/c3cccnc3)n[nH]2)o1 the results were PNC inhibitor -106 and 12-hLO inh inactive.
COc1ccc(-n2nc(C(=O)NCC(=O)NCC3CCCO3)c3ccccc3c2=O)cc1Cl (stereo unspecified) was read as PNC inhibitor inactive, 15-hLO-2 inh inactive and 12-hLO inh inactive.
Cc1[nH]nc2c1C(c1cc(Br)cs1)C(C#N)=C(N)O2 (stereo unspecified) was read as PNC inhibitor inactive and 12-hLO inh inactive.
O=C(Nc1cccc(O)c1)N1CCOCC1 was read as PNC inhibitor -100.0 and 12-hLO inh inactive.
`COc1ccc(N2CC(C(=O)Nc3nnc(SCc4ccccn4)s3)CC2=O)cc1` (stereo unspecified) gave PNC inhibitor inconclusive and 12-hLO inh inactive.
Screening O=C1C(Cl)=C(N2CCOCC2)C(=O)N1c1ccccc1Cl returned PNC inhibitor inactive, 15-hLO-2 inh inactive and 12-hLO inh inactive.
For O=C(O)C1CC=CCC1C(=O)Nc1ccc(F)c(F)c1 (stereo unspecified) the results were PNC inhibitor inactive, 15-hLO-2 inh inactive and 12-hLO inh inactive.
`CSc1cccc(NC(=O)CSc2nc3ccccc3o2)c1` gave PNC inhibitor -98, 15-hLO-2 inh inactive and 12-hLO inh inactive.
Screening CCN(CC(=O)Nc1c(C(=O)OC)[nH]c2ccc(C)cc12)c1ccc2c(c1)OCO2 returned PNC inhibitor -119, 15-hLO-2 inh inactive and 12-hLO inh inactive.
Cc1ccccc1C(=O)NCC(=O)NNC(=S)NC(=O)c1ccccc1 was read as PNC inhibitor -83.1 and 12-hLO inh inactive.
`Cc1ccccc1NC(=O)C1CCN(c2cnccn2)CC1` gave PNC inhibitor inactive and 12-hLO inh inactive.
NC(=S)NNC(N)=S was read as 15-hLO-2 inh inactive and 12-hLO inh inactive.
For CC(=O)c1cc(-c2ccccc2)n(CC(=O)Nc2cccc(C)c2)c1C the results were PNC inhibitor inactive and 12-hLO inh inactive.
COC(=O)C1=C(C(=O)OC)[C@@H]2N(C)c3ccc(OC)cc3[C@@]23C[C@@H](C(=O)OC)N(S(=O)(=O)c2ccc4c(c2)OCCN4C)C3=N1 was read as 12-hLO inh inactive[11.4 µM].
CCCC(=O)Nc1ccc(NC(=O)c2cccs2)cn1 was read as PNC inhibitor inactive, 15-hLO-2 inh inactive and 12-hLO inh inactive.
For CCNc1nc(OC)nc(Oc2ccc(=O)n(-c3ccccc3)n2)n1 the results were PNC inhibitor -93.8, 15-hLO-2 inh inactive and 12-hLO inh inactive.
COc1cc(/C=N/NC(=O)c2nc(-c3ccccc3)n(-c3ccccc3)n2)ccc1O was read as PNC inhibitor inactive and 12-hLO inh inactive.
`CCOP(=O)(OCC)C(NC(=O)Nc1cccc(Cl)c1)c1ccccc1` (stereo unspecified) gave PNC inhibitor -113 and 12-hLO inh inactive.
`Cc1cccc(CNc2cc(-c3ccccc3CN(C)C)ncn2)c1` gave 15-hLO-2 inh inactive and 12-hLO inh inactive.
`O=C(O)c1ccc(NC(=S)Nc2ccccc2)cc1` gave PNC inhibitor inconclusive and 12-hLO inh inactive.
For CCn1c(-c2ccccc2O)n[nH]c1=S the results were PNC inhibitor -115.0, 15-hLO-2 inh inactive and 12-hLO inh inactive.
CCOC(=O)Cn1c(=NC(=O)c2nc3ccccc3s2)sc2cc(S(N)(=O)=O)ccc21 was read as PNC inhibitor inactive and 12-hLO inh inactive.
Screening Nc1c(C(=O)c2ccccc2)sc2snc(SCC(=O)c3ccccc3)c12 returned PNC inhibitor inactive and 12-hLO inh inconclusive.
For Cc1nn(-c2ccccc2)c(N2CCCC2)c1/C=N/NC(=O)c1cc(-c2cccnc2)nc2ccccc12 the results were PNC inhibitor inactive and 12-hLO inh inactive.
`COc1ccccc1NC(=O)CNC(=O)c1ccccc1` gave PNC inhibitor inactive, 15-hLO-2 inh inactive and 12-hLO inh inactive.
CCOC(=O)N1CCN(Cc2nc3c(c(=O)[nH]c(=O)n3C)n2Cc2cc(C)ccc2C)CC1 was read as PNC inhibitor inactive, 15-hLO-2 inh inactive and 12-hLO inh inactive.
For COc1cccc(-n2c(SCC(=O)Nc3nccs3)nnc2-c2ccoc2C)c1 the results were PNC inhibitor -100 and 12-hLO inh inactive.
For O=C(c1cnccn1)N1CCC2(CC1)CCN(c1ccncc1)CC2 the results were 15-hLO-2 inh inactive and 12-hLO inh inactive.
Cc1cccc(N=Nc2c(C)nn(-c3ccccc3)c2N)c1C was read as PNC inhibitor -134.0 and 12-hLO inh inactive.
C=C(C)CC1Nc2ccccc2NC1CC(=C)C (stereo unspecified) was read as PNC inhibitor inactive, 15-hLO-2 inh 25.1µM and 12-hLO inh inactive.
O=C(O)c1ccccc1C(=O)N(Cc1ccccc1)Cc1ccccc1 was read as PNC inhibitor inactive, 15-hLO-2 inh inactive and 12-hLO inh inactive.
For CC(NC(=O)C1(c2cccs2)CCOCC1)c1ccccc1 (stereo unspecified) the results were PNC inhibitor inactive and 12-hLO inh inactive.
For NC(=O)C1CCN(C(=O)c2ccco2)CC1 the results were PNC inhibitor -80.5 and 12-hLO inh inactive.
`COc1cc(CNc2ccc(CNc3ncn[nH]3)cc2)ccc1OCc1ccccc1` gave PNC inhibitor inactive and 12-hLO inh inactive.
O=C(COCc1nc2ccccc2c(=O)[nH]1)NCC1CCCCC1 was read as PNC inhibitor -100.0 and 12-hLO inh inactive.
`COc1ccc(-c2nnc(SCC(=O)c3ccc(C)o3)o2)cc1` gave PNC inhibitor -119 and 12-hLO inh inactive.
`Cc1ccccc1C(=O)NCC(=O)NNC(=S)NC(=O)c1ccccc1C` gave PNC inhibitor inactive and 12-hLO inh inactive.
NC(=O)C1CCN(CC(=O)Nc2cccc(C(=O)Nc3cccc(C(F)(F)F)c3)c2)CC1 was read as PNC inhibitor inactive and 12-hLO inh inactive.
`O=C(NNS(=O)(=O)c1ccc(F)c(Cl)c1)c1cccc(S(=O)(=O)N2CCOCC2)c1` gave PNC inhibitor inactive and 12-hLO inh inactive.
Screening COC(=O)CC1c2ccccc2C=C(C2CC2)N1C(=O)OC (stereo unspecified) returned 12-hLO inh inactive[11.4 µM].
`Cc1noc(C)c1C(=O)N1CCC2(CCCN(C(=O)NC(C)C)C2)CC1` gave 15-hLO-2 inh inactive and 12-hLO inh inactive.

Screens as filed in PubChem BioAssay.
